In all, about 5,500 compounds went through this assay and about 2,000 (36%) were called active. Inconclusive results (about 18%) are left out. No stated cut-off is given here; in the data, active means normalized growth mostly below about 0.91 (no sharp cut-off); inconclusive means no clear call, values can overlap the other calls; inactive means mostly above about 0.92. Some of the results follow.
Experiment: chemical genetic growth profiling, strain panel (AID 1159580);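 further: tested at 20 µM; growth read once vehicle control cultures reached saturation at 30 °C; 1 = growth at the plate median or of vehicle wells; lower values mean less growth of the strain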
Settings: S. cerevisiae deletion strains, growth OD
[1] = locus YAL013W, strain DEP1, active compounds read low
[2] = locus YBR229C, strain ROT2, active compounds read low
[3] = locus YDL101C, strain DUN1, active compounds read low
[4] = locus YDL134C, strain PPH21, active compounds read low
[5] = locus YDR150W, strain NUM1, active compounds read low
[6] = locus YEL061C, strain CIN8, active compounds read low
[7] = locus YGR078C, strain PAC10, active compounds read low
[8] = locus YHR030C, strain SLT2, active compounds read low
[9] = locus YHR087W, strain rtc3, active compounds read low
[10] = locus YJR043C, strain POL32, active compounds read low
[11] = locus YJR075W, strain HOC1, active compounds read low
[12] = locus YLR039C, strain RIC1, active compounds read low
[13] = locus YLR058C, strain SHM2 (second series), active compounds read low
[14] = locus YLR085C, strain ARP6, active compounds read low
[15] = locus YLR262C, strain YPT6, active compounds read low
[16] = locus YML094W, strain GIM5, active compounds read low
[17] = locus YMR219W, strain ESC1, active compounds read low
[18] = locus YMR263W, strain SAP30, active compounds read low
[19] = locus YNL153C, strain GIM3, active compounds read low
[20] = locus YNL298W, strain CLA4 (second series), active compounds read low
[21] = locus YNL322C, strain KRE1, active compounds read low
[22] = locus YNR030W, strain Alg12, active compounds read low
[23] = locus YPL055C, strain LGE1, active compounds read low
[24] = locus YPL241C, strain CIN2, active compounds read low
[25] = locus YPR135W, strain CTF4, active compounds read low

Measured: normalized growth

COC(=O)/C(=C/N(C)C)Sc1cc(C)c(Cl)cc1Cl
inactive: [1] 0.945 | [2] 0.968 | [3] 1.01 | [4] 0.983 | [5] 0.958 | [6] 0.951 | [7] 0.979 | [9] 0.939 | [10] 0.983 | [11] 0.935 | [13] 0.939 | [14] 0.91 | [16] 0.914 | [17] 0.959 | [18] 0.946 | [19] 0.992 | [20] 0.925 | [22] 0.942 | locus YOL006C, strain TOP1, active compounds read low 0.978 | [23] 0.922 | [24] 0.947 | [25] 0.747
active: [8] 0.296 | locus YKL190W, strain CNB1, active compounds read low 0.91 | [12] 0.622 | [15] 0.587 | [21] 0.933

CC(C)(C)c1ccc(-c2nc(-c3cc(C(C)(C)C)c(O)c(C(C)(C)C)c3)cs2)cc1
inactive: [1] 1.01 | [2] 1 | locus YCL061C, strain MRC1, active compounds read low 1.03 | [3] 1.02 | [4] 1.02 | [5] 0.912 | [6] 1.03 | [7] 1.02 | [8] 1.09 | [9] 1.01 | locus YJL187C, strain SWE1, active compounds read low 1.01 | [10] 1.01 | [11] 1.03 | [12] 1.08 | [13] 1.01 | [14] 1.21 | [15] 1.04 | [16] 1.03 | [17] 1.01 | [18] 0.947 | [19] 0.988 | [20] 1.05 | [21] 1.01 | [22] 1.03 | [23] 1.17 | [24] 1.13 | [25] 1.07

Cc1ccc(-c2csc(-c3cccnc3)n2)c(C)c1
inactive: locus YAR019C, strain CDC15, active compounds read low 0.948 | locus YBL105C, strain PKC1, active compounds read low 0.967 | locus YBR135W, strain CKS1, active compounds read low 0.954 | locus YBR136W, strain MEC1, active compounds read low 0.958 | locus YBR160W, strain CDC28, active compounds read low 0.963 | locus YDL017W, strain CDC7, active compounds read low 0.967 | locus YDL028C, strain MPS1, active compounds read low 0.964 | [3] 0.938 | locus YDL108W, strain KIN28, active compounds read low 0.964 | locus YDL132W, strain cdc53, active compounds read low 0.946 | locus YDL214C, strain PRR2, active compounds read low 0.88 | locus YDR052C, strain DBF4, active compounds read low 0.96 | locus YDR054C, strain cdc34, active compounds read low 0.943 | locus YDR226W, strain ADK1, active compounds read low 0.964 | locus YDR477W, strain SNF1, active compounds read low 0.87 | locus YER123W, strain YCK3, active compounds read low 0.769 | locus YER133W, strain GLC7, active compounds read low 0.85 | locus YFL009W, strain cdc4, active compounds read low 0.954 | locus YFL029C, strain CAK1, active compounds read low 0.943 | locus YFR003C, strain YPI1, active compounds read low 0.959 | locus YFR019W, strain FAB1, active compounds read low 0.821 | locus YFR028C, strain CDC14, active compounds read low 0.947 | locus YGR040W, strain KSS1, active compounds read low 0.832 | locus YGR052W, strain FMP48, active compounds read low 0.933 | locus YGR092W, strain DBF2, active compounds read low 0.737 | locus YHR079C, strain IRE1, active compounds read low 0.839 | locus YHR082C, strain KSP1, active compounds read low 0.901 | locus YHR205W, strain SCH9, active compounds read low 0.886 | locus YIL147C, strain SLN1, active compounds read low 0.957 | locus YJL095W, strain BCK1, active compounds read low 0.772 | locus YJL128C, strain PBS2, active compounds read low 0.946 | locus YJL157C, strain FAR1, active compounds read low 0.898 | locus YJR016C, strain ILV3, active compounds read low 0.956 | locus YJR066W, strain TOR1 (second series), active compounds read low 0.796 | locus YJR066W, strain TOR1, active compounds read low 0.833 | locus YKL048C, strain ELM1, active compounds read low 0.939 | locus YKL067W, strain YNK1, active compounds read low 0.897 | locus YKL101W, strain HSL1, active compounds read low 0.914 | locus YKL193C, strain SDS22, active compounds read low 0.945 | locus YKL203C, strain TOR2, active compounds read low 0.847 | locus YLR133W, strain CKI1, active compounds read low 0.905 | locus YLR403W, strain SFP1, active compounds read low 0.809 | locus YML070W, strain DAK1, active compounds read low 0.891 | locus YMR001C, strain CDC5, active compounds read low 0.957 | locus YMR205C, strain PFK2 (second series), active compounds read low 0.879 | locus YMR277W, strain FCP1, active compounds read low 0.951 | locus YNL006W, strain LST8, active compounds read low 0.96 | locus YNL020C, strain ARK1, active compounds read low 0.898 | locus YNL161W, strain CBK1, active compounds read low 0.96 | locus YNL183C, strain NPR1, active compounds read low 0.826 | locus YNL207W, strain RIO2, active compounds read low 0.935 | locus YNL222W, strain SSU72, active compounds read low 0.955 | locus YNL307C, strain MCK1 (second series), active compounds read low 0.862 | locus YOL078W, strain AVO1, active compounds read low 0.953 | locus YOL136C, strain PFK27, active compounds read low 0.894 | locus YOR061W, strain CKA2, active compounds read low 0.912 | locus YOR119C, strain RIO1, active compounds read low 0.881 | locus YOR231W, strain MKK1, active compounds read low 0.841 | locus YOR329C, strain SCD5, active compounds read low 0.951 | locus YPL031C, strain PHO85, active compounds read low 0.832 | locus YPL153C, strain RAD53, active compounds read low 0.838 | locus YPL204W, strain HRR25, active compounds read low 0.796 | locus YPL209C, strain IPL1, active compounds read low 0.955 | locus YPR025C, strain CCL1, active compounds read low 0.959 | locus YPR106W, strain ISR1, active compounds read low 0.957 | locus YPR111W, strain DBF20, active compounds read low 0.966 | strain NNK1, active compounds read low 0.947 | strain TSCII, active compounds read low 0.948
active: [8] 0.763 | locus YLR113W, strain HOG1, active compounds read low 0.854 | locus YPL256C, strain CLN2, active compounds read low 0.849
